Growth data for 13 molecules are collected here from PubChem BioAssay (NCI).

Compounds without any hit were thinned out: in the full panel of roughly 83,000, 20% have a hit.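 The endpoint reported here, percent growth, reads 100 for growth as untreated, 0 for no net growth and -100 for all cells dead.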 Unmarked numbers belong to inactive results. Active and inactive are the calls of the source. The calls were made as follows: active = growth percent below 10; inactive = the rest.

Some test systems named below: DU-145 prostate; K-562 leukemia; MALME-3M melanoma; MDA-MB-231 breast; RXF 393 renal; SF-268 CNS; SF-295 CNS; SF-539 CNS; UACC-257 melanoma; M14 melanoma.
Common to all, as to test: NCI-60 one-dose screen, 48 h (100 = growth as untreated, 0 = no growth, -100 = all killed)
Conditions in all cases: 10 µM

As to `N#Cc1ccc(OC(=O)Nc2ccc(Cl)c(Cl)c2)cc1`, the growth with DU-145 prostate is 72.3%; in the test on K-562 leukemia, 44%; in the test on MALME-3M melanoma it was 72.9%; in the test on MDA-MB-231 breast, 93%; in the test with RXF 393 renal, 91.5%; with SF-268 CNS, 94.4%. The growth with SF-295 CNS is 41.4%; in the test with SF-539 CNS, 91.5%; in the test with UACC-257 melanoma, 86.2%; in the test on M14 melanoma it was 76.6%.

`COc1ccccc1NC(=O)c1cc2cc(Br)ccc2cc1O`: the growth with DU-145 prostate is 27%; in the test on K-562 leukemia, 7.54% (active); with MALME-3M melanoma, -1.45% (active); in the test on MDA-MB-231 breast, 3.51% (active); in the test with RXF 393 renal, 39%; with SF-268 CNS, 17.8%. For the same molecule, the growth is 11.3% in the test on SF-295 CNS, 0.0916% (active) in the test with SF-539 CNS, -21% (active) in the test with UACC-257 melanoma and 19.6% in the test with M14 melanoma.

`O=[N+]([O-])c1ccccc1N=Nc1ccc(O)cc1O`: the growth in the test with DU-145 prostate was 117%; in the test with K-562 leukemia, 120%; in the test on MALME-3M melanoma, 109%; with MDA-MB-231 breast it was 119%; with RXF 393 renal, 121%; with SF-268 CNS, 118%. Besides, the growth in the test on SF-295 CNS is 107%; in the test with SF-539 CNS, 113%; with UACC-257 melanoma, 103%; in the test with M14 melanoma it was 110%.

Regarding `CCOc1ccc2[nH]c(=S)sc2c1`, the growth is 111% with DU-145 prostate; 90.8% with K-562 leukemia; 97.8% in the test with MALME-3M melanoma; 104% in the test with MDA-MB-231 breast; 116% in the test with RXF 393 renal; 103% in the test on SF-268 CNS. In addition, the growth in the test on SF-295 CNS is 111%; in the test with SF-539 CNS it was 106%; with UACC-257 melanoma, 104%; in the test on M14 melanoma it was 99%.

For `O=c1cc(-c2ccccc2)[nH]c(=S)[nH]1`, the growth in the test with DU-145 prostate was 104%; in the test on K-562 leukemia, 96.2%; in the test with MALME-3M melanoma, 83.5%; with MDA-MB-231 breast, 103%; in the test on RXF 393 renal, 108%; in the test on SF-268 CNS, 92.1%. For the same molecule, the growth with SF-295 CNS is 188%; in the test on SF-539 CNS it was 102%; in the test on UACC-257 melanoma, 109%; in the test on M14 melanoma, 102%.

Take `CC(O)COc1ccc(-c2ccccc2)cc1` (stereo not given): the growth in the test with DU-145 prostate is 108%; with K-562 leukemia, 102%; in the test with MALME-3M melanoma, 115%; with MDA-MB-231 breast, 96.6%; in the test with RXF 393 renal, 106%; in the test with SF-268 CNS it was 99.4%. Moreover, the growth was 107% in the test with SF-295 CNS, 104% in the test with SF-539 CNS, 119% in the test with UACC-257 melanoma and 108% with M14 melanoma.

Turning to `Cc1ccc(O)c(C(=O)c2ccccc2)c1`, the growth was 112% in the test with DU-145 prostate; 122% in the test on K-562 leukemia; 130% with MALME-3M melanoma; 90.6% with MDA-MB-231 breast; 110% in the test on RXF 393 renal; 101% in the test on SF-268 CNS. Besides, the growth with SF-295 CNS was 106%; with SF-539 CNS, 101%; in the test with UACC-257 melanoma, 96.4%; in the test on M14 melanoma it was 95.8%.

In the case of `CCC(O)CC(CC)CO` (stereo not given), the growth in the test on DU-145 prostate is 121%; with K-562 leukemia, 105%; in the test with MALME-3M melanoma, 128%; in the test on MDA-MB-231 breast it was 108%; in the test on RXF 393 renal it was 119%; in the test with SF-268 CNS it was 113%. The growth in the test on SF-295 CNS is 109%; with SF-539 CNS, 99.4%; with UACC-257 melanoma, 110%; in the test with M14 melanoma, 102%.

Take `NC(C(=O)O)C(O)c1ccco1` (stereo not given): the growth in the test on DU-145 prostate is 115%; in the test with K-562 leukemia, 105%; with MALME-3M melanoma, 98.6%; in the test with MDA-MB-231 breast, 117%; in the test on RXF 393 renal, 105%; with SF-268 CNS it was 116%. The growth with SF-295 CNS was 108%; in the test with SF-539 CNS it was 110%; with UACC-257 melanoma it was 102%; in the test on M14 melanoma, 105%.

Consider `CCN1C(=O)/C(=C/C=C/N(C)c2ccccc2)SC1=S`, for which the growth with DU-145 prostate is 88.8%; with K-562 leukemia it was 79.1%; with MALME-3M melanoma, 86.4%; in the test on MDA-MB-231 breast, 94.2%; with RXF 393 renal it was 90.3%; in the test with SF-268 CNS, 65.7%. The growth was 54.8% with SF-295 CNS, 92.3% in the test on SF-539 CNS, 97.7% in the test with UACC-257 melanoma and 101% with M14 melanoma.

Take `CC(=O)OC1CC2C(C)(C)OC3CC(=O)OCC32C2CCC3(C)C(=CCC3c3ccoc3)C12C` (stereo not given): the growth is 92.5% in the test on DU-145 prostate; 95.5% in the test with K-562 leukemia; 85.2% in the test on MALME-3M melanoma; 115% in the test with MDA-MB-231 breast; 105% in the test with RXF 393 renal; 98.6% with SF-268 CNS. Moreover, the growth is 107% in the test with SF-295 CNS, 104% in the test on SF-539 CNS, 72.7% in the test on UACC-257 melanoma and 115% with M14 melanoma.

Regarding `COc1cc2cc(c1Cl)N(C)C(=O)C[C@H](OC(=O)[C@H](C)N(C)C(C)=O)[C@]1(C)O[C@H]1[C@H](C)[C@@H]1C[C@@](O)(NC(=O)O1)[C@H](OC)C=C/C=C(\C)C2`, the growth was -40.4% (active) in the test with DU-145 prostate; -2.18% (active) in the test on K-562 leukemia; 33.7% in the test with MALME-3M melanoma; -13.1% (active) in the test on MDA-MB-231 breast; 13.3% in the test on RXF 393 renal; 23.5% with SF-268 CNS. Besides, the growth with SF-295 CNS was -13.8% (active); with SF-539 CNS, -23.5% (active); in the test on UACC-257 melanoma, 12.4%; in the test on M14 melanoma, -26.2% (active).

For the molecule `Cc1c(C(=O)O)c(=O)n(-c2ccccc2)n1C`, the growth with DU-145 prostate is 118%; in the test with K-562 leukemia it was 108%; with MALME-3M melanoma it was 163%; in the test with MDA-MB-231 breast it was 118%; in the test on RXF 393 renal it was 119%; with SF-268 CNS, 119%. The growth is 91.4% in the test on SF-295 CNS, 119% with SF-539 CNS, 93.8% with UACC-257 melanoma and 104% in the test on M14 melanoma.
